# Results from the supplement of paper PMC10127200.
# How the values were obtained:
# Test in all cases: Euclidean distance of Cell Painting phenotypic profile (signed KS, 77 features) to DMSO centroid (dimensionless distance); 5 or 10 uM (library dependent); higher = stronger phenotypic change vs DMSO (phenoactivity)
# Settings in all cases: 48 h
# 786-O = tested on: 786-O
# How it was run: (§1)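 Phenoactivity is computed as Euclidean distance to the median vehicle profile. The profiles, drawn from 77 Harmony features scored as signed Kolmogorov-Smirnov statistics versus same-plate vehicle wells, were corrected for plate position, correlation-weighted and replicate-averaged at the top dose. Stained cells were imaged confocally at 20X (9 fields/well) after 48 h with library compounds at 10 or 5 uM, 0.1% DMSO final, in five cancer lines and a healthy fibroblast line.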
# A549 = tested on: A549
# How it was run: as §1
# FB = tested on: FB
# How it was run: as §1
# HEPG2 = tested on: HEPG2
# How it was run: as §1
# OVCAR4 = tested on: OVCAR4
# How it was run: as §1
smiles,measurement,setting,value
Nc1ccc(S(=O)(=O)Nc2nccs2)cc1 [Sulfathiazole],Euclidean distance,786-O,0.815
same,Euclidean distance,A549,0.811
same,Euclidean distance,FB,0.62
same,Euclidean distance,HEPG2,0.824
same,Euclidean distance,OVCAR4,0.818
C[C@@H](O)[C@H]1C(=O)N2C(C(=O)O)=C(S[C@@H]3CN[C@H](C(=O)Nc4cccc(C(=O)O)c4)C3)[C@H](C)[C@H]12 [Ertapenem sodium],Euclidean distance,786-O,0.672
same,Euclidean distance,A549,0.953
same,Euclidean distance,FB,0.956
same,Euclidean distance,HEPG2,0.854
same,Euclidean distance,OVCAR4,0.913
Nc1ccc2cc3ccc(N)cc3nc2c1 [Proflavine Hemisulfate],Euclidean distance,786-O,4.95
same,Euclidean distance,A549,4.91
same,Euclidean distance,FB,5.65
same,Euclidean distance,HEPG2,5.57
same,Euclidean distance,OVCAR4,5.46
COc1ccc(CC(C)NCC(O)c2ccc(O)c(NC=O)c2)cc1 (stereo not given) [Formoterol Hemifumarate],Euclidean distance,786-O,1.29
same,Euclidean distance,A549,0.672
same,Euclidean distance,FB,0.886
same,Euclidean distance,HEPG2,1.15
same,Euclidean distance,OVCAR4,1.94
